In PubChem BioAssay (NCI) one finds growth data, which are given here for eight compounds.

Molecules are shown by their SMILES. About 83,000 compounds went through this panel and 20% of them were active in at least one assay; those are over-represented in the sample as a whole.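 A percent growth of 40 corresponds to 60% growth inhibition; 0 means no net growth; -100 means all cells died. Active threshold: below 10.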 A number with no mark means an inactive call. The source made the active and inactive calls.

Among the test systems are NCI-H23 lung; NCI-H226 lung; NCI-H322M lung; HOP-62 NSCLC; NCI-H460 lung; HOP-92 NSCLC; NCI-H522 lung; A549/ATCC NSCLC; 786-0 renal; DU-145 prostate; K-562 leukemia; MALME-3M melanoma; MDA-MB-231 breast; RXF 393 renal; SF-268 CNS; SF-295 CNS; SF-539 CNS; UACC-257 melanoma; M14 melanoma; COLO 205 colon.
Common to all, as to assay: NCI-60 one-dose screen, 48 h (100 = growth as untreated, 0 = no growth, -100 = all killed)
Conditions in all cases: 10 µM unless noted

For `Cc1cc2nc3c4cc([N+](=O)[O-])ccc4n(CCN(C)C)c3nc2cc1C`, the growth was -26.8% (active) with NCI-H23 lung; -25.3% (active) with NCI-H226 lung; -15.1% (active) with NCI-H322M lung; 5.3% (active) in the test with HOP-62 NSCLC; 1.25% (active) in the test on NCI-H460 lung; -10.7% (active) with HOP-92 NSCLC. Also, the growth in the test on NCI-H522 lung was -17% (active); in the test on A549/ATCC NSCLC it was -45.8% (active); in the test with 786-0 renal, 5.9% (active); with DU-145 prostate, 8.55% (active); in the test with K-562 leukemia, 0.995% (active); with MALME-3M melanoma, -40.1% (active). Besides, the growth in the test on MDA-MB-231 breast is -1.27% (active); in the test on RXF 393 renal, -50.6% (active); in the test on SF-268 CNS, -0.874% (active); in the test with SF-295 CNS, 0.581% (active); in the test with SF-539 CNS, -14.5% (active); in the test with UACC-257 melanoma, -1.98% (active). The growth with M14 melanoma was -27.3% (active).
As to `CCN(c1ccccc1)S(=O)(=O)c1cc([N+](=O)[O-])ccc1Cl`, the growth is 80.2% in the test with NCI-H23 lung; 36.4% in the test on NCI-H226 lung; 73.3% in the test on NCI-H322M lung; 105% with HOP-62 NSCLC; 106% in the test on NCI-H460 lung; 49.9% in the test with HOP-92 NSCLC. In addition, the growth is 23.7% in the test on NCI-H522 lung; 102% with A549/ATCC NSCLC; 97.4% in the test with 786-0 renal; 129% with COLO 205 colon; 94% in the test on DU-145 prostate; 67.6% in the test with MALME-3M melanoma. Moreover, the growth is 56.3% in the test with MDA-MB-231 breast; 40.7% with RXF 393 renal; 77.4% in the test with SF-268 CNS; 110% with SF-295 CNS; 36.2% in the test with SF-539 CNS; 64.6% with UACC-257 melanoma. Further, the growth with M14 melanoma is 70.9%.
As for `Cc1c2cc[nH]c(=O)c2c(C)c2c1[nH]c1cc(OCCN3CCN(C)CC3)ccc12`, the growth in the test with NCI-H23 lung was -18.1% (active); in the test with NCI-H226 lung it was 2.73% (active); in the test with NCI-H322M lung, 7.9% (active); in the test with HOP-62 NSCLC, -16.9% (active); with NCI-H460 lung, -20.5% (active); in the test on HOP-92 NSCLC it was 18.8%. Also, the growth in the test on NCI-H522 lung was -23.9% (active); in the test on A549/ATCC NSCLC it was -21.4% (active); in the test with 786-0 renal it was 20.9%; with COLO 205 colon, -10.1% (active); with DU-145 prostate, 2.69% (active); in the test on MALME-3M melanoma it was -58.8% (active). Moreover, the growth is 4% (active) in the test with MDA-MB-231 breast; -25% (active) in the test with RXF 393 renal; 11.8% in the test with SF-268 CNS; 3.16% (active) with SF-295 CNS; -0.233% (active) in the test with SF-539 CNS; -1.41% (active) in the test on UACC-257 melanoma. The growth in the test on M14 melanoma was -37.1% (active).
On to `O=C(Cc1ccc(/C=C/C(=O)c2ncc[nH]2)cc1)Nc1ccc(Cl)cc1`, for which the growth with NCI-H23 lung is 28.6%; with NCI-H226 lung, 82.2%; in the test on NCI-H322M lung, 42.8%; with HOP-62 NSCLC, 8.21% (active); in the test on NCI-H460 lung, -35.5% (active); with HOP-92 NSCLC, 76%. Besides, the growth is 34.2% in the test on NCI-H522 lung; 33.2% with A549/ATCC NSCLC; 4.48% (active) in the test with 786-0 renal; 18.4% with DU-145 prostate; 8.02% (active) with K-562 leukemia; 89.3% in the test on MALME-3M melanoma. Further, the growth is 22.3% with MDA-MB-231 breast; 49.7% in the test with RXF 393 renal; 12% with SF-268 CNS; 8.31% (active) in the test with SF-295 CNS; -23.1% (active) in the test with SF-539 CNS; 78.7% with UACC-257 melanoma. The growth in the test with M14 melanoma was 63.6%.
As for `CCCC/C=N/NC(=S)NCc1ccccc1`, the growth with NCI-H23 lung is 103%; with NCI-H226 lung it was 98.6%; in the test on NCI-H322M lung, 105%; in the test on HOP-62 NSCLC, 82.1%; in the test on NCI-H460 lung, 101%; in the test with HOP-92 NSCLC, 93.6%. The growth was 94.6% in the test on NCI-H522 lung; 97.9% with A549/ATCC NSCLC; 102% in the test on 786-0 renal; 106% with DU-145 prostate; 91.7% in the test with K-562 leukemia; 97% with MALME-3M melanoma. In addition, the growth in the test on MDA-MB-231 breast is 98.8%; in the test with RXF 393 renal, 106%; in the test with SF-268 CNS, 102%; in the test with SF-295 CNS, 102%; with SF-539 CNS it was 94%; with UACC-257 melanoma, 91.2%. For the same compound, in the test with M14 melanoma, the growth was 87.4%.
`COc1cc(/C=N/NC(=O)c2cnn3c2NC(c2ccccc2)C3)ccc1OCc1ccccc1` (configuration not stated): the growth is 32.8% with NCI-H23 lung; 40.2% in the test on NCI-H226 lung; 28.6% with NCI-H322M lung; -1.18% (active) in the test on HOP-62 NSCLC; -54% (active) in the test on NCI-H460 lung; 7.9% (active) with HOP-92 NSCLC. Moreover, the growth was 19.1% in the test on NCI-H522 lung; -29.8% (active) in the test on A549/ATCC NSCLC; 0.422% (active) with 786-0 renal; 6.15% (active) in the test with DU-145 prostate; 3.64% (active) in the test with K-562 leukemia; -20.5% (active) with MALME-3M melanoma. For the same compound, the growth is 5.81% (active) in the test with MDA-MB-231 breast; -4.25% (active) in the test with RXF 393 renal; 19.6% with SF-268 CNS; -48.3% (active) in the test on SF-295 CNS; -52.6% (active) in the test with SF-539 CNS; 18.5% in the test on UACC-257 melanoma. In addition, the growth in the test with M14 melanoma was 14.8%.
For `COc1cc2oc(-c3cccc(C(=O)Nc4ccc(Br)cc4)c3)cc(=O)c2c(OC)c1OC`, the growth was 77.7% with NCI-H23 lung; 10.7% with NCI-H226 lung; 62.4% in the test on NCI-H322M lung; 58% in the test with HOP-62 NSCLC; 36.2% in the test with NCI-H460 lung; 50.9% in the test with HOP-92 NSCLC. In addition, the growth is 60.9% in the test with NCI-H522 lung; 52.3% in the test on A549/ATCC NSCLC; 67.4% in the test on 786-0 renal; 57.6% with DU-145 prostate; 48.9% with K-562 leukemia; 80.9% in the test with MALME-3M melanoma. Further, the growth in the test on MDA-MB-231 breast was 30.8%; in the test on RXF 393 renal, -2.47% (active); in the test on SF-268 CNS, 61.8%; in the test with SF-295 CNS, 52.9%; in the test on SF-539 CNS, 65%; in the test on UACC-257 melanoma it was 80.1%. Also, the growth with M14 melanoma is 27%.
For the compound `CCCN1[C@@H]2CC[C@H]1/C(=C\c1ccc(OC)c(OC)c1)C(=O)/C2=C/c1ccc(OC)c(OC)c1`, the growth in the test on NCI-H23 lung was 23.8%; in the test on NCI-H226 lung it was 67.3%; in the test with NCI-H322M lung it was 46.7%; in the test with HOP-62 NSCLC it was 68.2%; with NCI-H460 lung, 39.6%; in the test on HOP-92 NSCLC, 39.8%. Also, the growth was 47.8% with NCI-H522 lung; 49.3% with A549/ATCC NSCLC; 63.8% in the test with 786-0 renal; 51.4% in the test with COLO 205 colon; 59.7% with DU-145 prostate; 83.9% in the test on MALME-3M melanoma. The growth was 56.3% with MDA-MB-231 breast; 58.3% with RXF 393 renal; 59.2% in the test with SF-268 CNS; 30.9% with SF-295 CNS; 59.4% with SF-539 CNS; 42.1% in the test on UACC-257 melanoma. For the same compound, in the test on M14 melanoma, the growth is 43.1%.
